# Screens from PubChem BioAssay.
# An excerpt weighted towards active compounds, which were near 3.9% of everything screened.
# CASP6 VEID inh = inhibitors of human caspase-6 | purified caspase-6, Z-VEID-R110 cleavage fluorescence | inhibition, % at 12.5 µM | actives 0.53% (n = 350,000) | P55212;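 active means mean inhibition across replicates at least about 35%, with every replicate also reaching that limit, limit read from the data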;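 further: 0% = median of neutral control wells and 100% = no fluorescence left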
# Target sequence (P55212 24-179 limits assumed): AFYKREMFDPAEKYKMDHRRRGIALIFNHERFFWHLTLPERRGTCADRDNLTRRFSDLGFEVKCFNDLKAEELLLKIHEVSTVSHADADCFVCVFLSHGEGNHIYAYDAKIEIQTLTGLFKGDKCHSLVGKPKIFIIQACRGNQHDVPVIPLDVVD
# Target sequence (P55212 194-293 limits assumed): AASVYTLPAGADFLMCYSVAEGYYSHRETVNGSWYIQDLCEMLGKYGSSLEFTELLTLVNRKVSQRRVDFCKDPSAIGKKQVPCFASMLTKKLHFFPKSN
# Glyco luc inh = N-linked glycosylation inhibition; D54 ERlucT glycosylation luciferase reporter, 24 h; percent of 100 nM tunicamycin response; reporter increase, % at 12.5 µM; actives 0.23% (n = 360,000); AID 588692;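 active means mean luciferase reporter signal, scaled so untreated is 0 and the glycosylation-blocking control 100, at or above a set limit in every replicate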;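 further: luciferase carries N-glycosylation sites so blocking glycosylation raises the light; 0% = median of neutral control wells and 100% = median of 100 nM tunicamycin wells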
# CDK5 inh = blocks human CDK5/p35 kinase activity | actives 0.01% (n = 330,000) | Recombinant CDK5/p35, ADP-Glo luminescence, 60 min | inhibition, % at 10 µM | AID 488839;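 active means highest replicate inhibition of at least 50% and at least 75% of replicates reaching 50%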;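 further: plate controls were DMSO neutral control for no effect and GW8510 at 10 µM for full effect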
# ALR H2O2 inh = inhibitors of human sulfhydryl oxidase ALR | P55789 | purified ALR, DTT oxidation, H2O2 HRP-luminol luminescence | inhibition, % (concentration not given with the values) | actives 3.8% (n = 290,000);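 active means mean replicate inhibition above about 79%, with every replicate also reaching it, limit read from the data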
# Target sequence (P55789 whole entry, looked up): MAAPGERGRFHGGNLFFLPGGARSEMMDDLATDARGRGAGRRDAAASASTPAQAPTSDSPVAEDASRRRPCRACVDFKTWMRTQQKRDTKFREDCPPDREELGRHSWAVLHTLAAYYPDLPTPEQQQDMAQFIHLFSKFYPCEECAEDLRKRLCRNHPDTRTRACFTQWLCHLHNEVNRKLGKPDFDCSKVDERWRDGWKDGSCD
# Mot1-301 SUMO = inhibitors of SUMOylation pathway: yeast Mot1-301 growth rescue; S. cerevisiae Mot1-301 growth rescue, ATP luminescence, 38.5C; percent above DMSO median, 100 means doubled; growth rescue, % at 18.8 µM; actives 1% (n = 320,000); AID 2716;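 active means every valid replicate shows activation above 250% relative to neutral control wells; inactive means the rest, any valid replicate at or below 250%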;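 further: OY570 slx delta 5 strain wells were the positive control but not used for scaling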
# NSD2 HMT inh = inhibitors of human histone methyltransferase NSD2 | O96028 | NSD2 peptide methylation, AlphaScreen, 120 min | inhibition, % at 12.5 µM | actives 0.54% (n = 310,000); in the data active means inhibition above about 50%
# * = called active by the depositor; ? = inconclusive; / = no result given; ! = not confirmed by another sample.
SMILES,CASP6 VEID inh,Glyco luc inh,CDK5 inh,ALR H2O2 inh,Mot1-301 SUMO,NSD2 HMT inh
COc1ccc(NC2CCCN(C(=O)CCCn3cncn3)C2)cc1 (configuration not stated),-2,3,-2,99*,27,0
O=C(Cc1ccccn1)NCC[C@H]1CC[C@H](NC(=O)CN2CCOCC2)[C@H](CO)O1,0,/,/,/,/,/
Cc1csc(NC(=O)C2C3C=CC(O3)C2C(=O)O)n1 (configuration not stated),/,-1,-1,98*,-7,0
CC(/C=N/NC(=O)CCn1nnc2ccccc21)=C\c1ccccc1,-1,-1,2,-4,33,2
COCC(=O)N[C@@H]1CC[C@H](CC(=O)NCc2ccccc2OC)O[C@@H]1CO,-2,/,/,/,/,/
Cc1cc(C)n2c(SCC(=O)Nc3ccccc3)nnc2n1,-6,-4,1,-7,-16,/
Cc1ccc(N2CCC(N3CCN(C)C(CCO)C3)CC2)cc1 (configuration not stated),-6,4,0,99*,-10,2
C[C@@H]1O[C@@H](Oc2c(-c3ccc(O)c(O)c3)oc3cc(O)cc(O)c3c2=O)[C@H](O)[C@H](O)[C@H]1O,19,1,-1,99*,-14,/
CCCC(c1nnnn1C(C)(C)C)N1CCN(c2ccccc2)CC1 (configuration not stated),-2,-4,1,98*,19,-5
S=C(NCc1ccco1)N/N=C/c1ccncc1,1,-2,1,7,2,0
CCC(NC(C)C)C(O)c1ccc(O)c(O)c1 (configuration not stated),0,-1,0,92*,99,/
O=C(NC1CCCCCCC1)C1CCCN(S(=O)(=O)c2cnc[nH]2)C1 (configuration not stated),0,-2,1,95*,3,/
COc1ccc(CNc2ccc3c(c2)nc(C)n3C)cc1OC,-4,7,0,57,5,11
O=[N+]([O-])c1ccc(N/N=C2\CC3CC=CC23)cc1 (configuration not stated),4,-4,4,96*,/,7
Cn1c(SCc2cccnc2)nc2c(c1=O)SCC2,1,0,0,99*,/,-1
CO[C@@H]1CN(C)C(=O)c2ccc(NC(=O)C3CC3)cc2OC[C@@H](C)N(C(=O)c2ccccn2)C[C@H]1C,1,/,/,/,/,/
CN(C)c1ccc(C2N3CC4(C)CN2CC(C)(C3)C4O)cc1 (configuration not stated),1,-1,0,99*,-10,/
COc1ccc(S(=O)(=O)N(C)C[C@@H]2Oc3ccc(NC(=O)CCN4CCOCC4)cc3C(=O)N([C@H](C)CO)C[C@@H]2C)cc1,-1,/,/,/,/,/
Cc1oc(-c2ccccc2)nc1CS(=O)CC(=O)NC1CCCC1 (configuration not stated),0,1,1,99*,-18,/
CCC(=O)N1C[C@H]2[C@@H](c3ccccc31)[C@@H](CO)N2Cc1ccccc1F,1,/,/,/,/,/
Cc1ccc(CN2CC(=O)N3[C@H](CO)[C@H](c4ccc(Br)cc4)[C@@H]3C2)cc1,0,/,/,/,/,/
COc1cc(C(=O)NC2CCN(C)CC2)ccc1Nc1ncc2c(n1)N(C1CCCCC1)CCC(=O)N2C,-16,52*,0,/,/,/
O=C(CCCc1c[nH]c2ccccc12)NCc1cccs1,2,-1,2,90*,-14,0
CCCNC(=O)[C@H]1[C@H](CO)[C@H]2Cn3c(ccc(C4=CCCCC4)c3=O)[C@@H]1N2CCC,3,/,/,/,/,/
CC(C)c1ccc(OCC(=O)Nc2cccc(C(=O)Nc3ccccc3C(=O)O)c2)cc1,14,-1,-2,98*,-14,9
SMILES,CASP6 VEID inh,Glyco luc inh,CDK5 inh,ALR H2O2 inh,Mot1-301 SUMO,NSD2 HMT inh
Cc1noc(C)c1NC(=O)Nc1ccc2c(c1)C(=O)N([C@@H](C)CO)C[C@H](C)[C@H](CN(C)C(=O)NC(C)C)OCCCC[C@H](C)O2,-1,/,/,/,/,/
C=CCn1c(SCc2c(F)c(F)c(F)c(F)c2F)nc(O)cc1=O,/,1,1,99*,-13,1
CCn1c(CNc2ccc(C)cc2)nnc1SCC(=O)NCc1ccccc1,0,0,1,86*,-8,5
Cc1ccc(S(=O)(=O)Nc2ccc3c(c2)C(=O)N([C@H](C)CO)C[C@@H](C)[C@@H](CN(C)S(=O)(=O)c2c(C)noc2C)OCCCC[C@H](C)O3)cc1,2,/,/,/,/,/
O=C(NC1CCCC1)C1CCCN(S(=O)(=O)c2cnc[nH]2)C1 (configuration not stated),1,1,-5,96*,108,/
Cc1ccc(S(=O)(=O)N[C@H]2C=C[C@H](CC(=O)NCc3ccc(Cl)c(Cl)c3)O[C@H]2CO)cc1,0,/,/,/,/,/
Cc1ccc(S(=O)(=O)Nc2ccc(C(=O)Nc3cc(C)on3)cc2)cc1,/,0,2,55,9,4
CCN(CC)c1ccc(NC(=O)CCCCC(=O)Nc2ccc(N(CC)CC)cc2)cc1,-1,-4,3,?,-9,7
CS(=O)(=O)Nc1ccc(C(=O)Nc2ccccc2C(=O)N2CCCC2)cc1,/,0,-1,0,545*,4
CCn1c(C)cc(/C=C2/SC(=S)N(CC(=O)O)C2=O)c1C,4,-4,-3,99*,/,10
CCCNC(=O)CCc1cc(C(C)(C)C)c(O)c(C(C)(C)C)c1,-2,-2,2,38,0,/
CCc1ccc(NS(=O)(=O)c2cc(OC)ccc2OC)cc1,58*,3,-1,-2,-14,/
CN1CCCC1CCNc1ccc2sc3ccccc3c(=O)c2c1 (configuration not stated),-4,-4,1,98*,473,/
CC[C@]12c3[nH]c4cc(CCC(=O)N(C)C)ccc4c3CCN1C(=O)[C@@H](CC(=O)NC/C=C(\C)CCC=C(C)C)C[C@@H]2C(=O)N1CCN(C(=O)c2ccco2)CC1,/,31*,0,/,/,/
COC(=O)Cn1c(=NC(=O)c2ccc(S(=O)(=O)N3CCOCC3)cc2)sc2cc(S(N)(=O)=O)ccc21,2,-2,1,-8,-14,-1
O=c1c(Cl)c(O)c2cccc3c4ccccc4n1c23,11,4,2,99*,-4,0
COc1ccc(CCNC(=O)c2cccs2)cc1,-2,0,1,0,-6,-5
CC(C)NC(=O)Nc1ccc2c(c1)CC(=O)N([C@H](C)CO)C[C@@H](C)[C@@H](CN(C)Cc1ccccc1)O2,1,/,/,/,/,/
Cn1c(-c2ccc(F)cc2)cnc1NCc1ccc(F)cc1,/,0,3,91*,7,34
O=C(CSc1nnc(SCc2ccc(Cl)cc2)s1)N1CCOCC1,/,-1,0,0,-13,-7
Cc1n[nH]c(=O)nc1N1CCN(c2ccccc2)CC1,/,2,0,?,-26,0
Cc1cc(N/N=C/c2ccco2)c2ccccc2n1,6,-1,1,77*,-7,2
Cc1cccc(N2CCN(C(=O)CCCn3c(=O)[nH]c4ccsc4c3=O)CC2C)c1 (configuration not stated),/,0,-1,98*,19,6
